Among the data in PubChem BioAssay (Tox21) are Potency values, retold here.

Where “and” joins values, the source holds several entries; their conditions need not be identical. Identical values can stand only once. Inconclusive results are not listed. Where a call stands in place of a potency, no number is given. Calls of active or inactive are those of the source. Calls follow the shape of the full dose curve.
Potency is read from the fitted curve at half-maximal effect.

The assay can be described thus: qHTS assay to identify small molecule agonists of the NFkB signaling pathway - cell viability counter screen (AID 1159515). Also: nearly all actives have a fitted effect of over 55% in size. Particulars: NFkB-bla ME-180 viability, CellTiter-Glo luminescence, 5 h; series mostly up to 61 µM. The source says:
National Center for Advancing Translational Sciences [NCATS]
NIH Chemical Genomics Center [NCGC]
U.S. Environmental Protection Agency [EPA]
National Institutes of Environmental Health Sciences [NIEHS]
National Toxicology Program [NTP]
U.S. Food and Drug Administration [FDA]
Transcription factors and their stimulated target gene expression play pivotal roles across many cellular processes including responses to environmental stimuli. Proper regulation of associated pathways is critical to maintain cell health and function. Constitutive activation of transcription factor pathways has been implicated in tumors as it may block cellular functions such as apoptosis and lead to invasion and metastasis. One important transcription factor that stimulates gene expression in response to cytokines, UV radiation, and other stimuli is nuclear factor-kappa B (NFkB). To measure activation of the NFkB pathway, the CellSensor NFkB-bla ME-180 cell line (Life Technologies, Carlsbad, CA) that stably expresses beta-lactamase reporter gene under the regulation of a NF-kB response element was used. This assay allows measurement of the NFkB pathway activity induced by compounds in a ME-180 cell line. This system quantitates NF-kB activity using a FRET-based assay system where beta-lactamase expression disrupts FRET, allowing for fluorescent measurement of activity. This cell line has been used to screen the Tox21 10K compound library and to identify compounds that induce the NFkB pathway activity. The cytotoxicity of the Tox21 compound library against the NFkB-bla ME-180 cell line was tested in parallel by measuring cell viability using the CellTiter-Glo assay in the same wells.
Tox21 Assay Protocol Summary:
NFkB-bla ME-180 cells were dispensed at 2,000 cells/6 uL of assay medium per well into black wall/clear-bottom 1536-well plates using a Multidrop Combi (ThermoFisher Scientific, Waltham, MA) dispenser. After the assay plates were incubated at 37 C and 5% CO2 for an overnight, 23 nL of compounds dissolved in DMSO, positive controls or DMSO only was transferred to the assay plate by a Pintool station (Kalypsys, San Diego, CA). The assay plates were incubated at 37 C and 5% CO2 for 5 hr. One uL of LiveBLAzer B/G FRET substrate (Life Technologies) was added using a Flying Reagent Dispenser (Aurora Discovery, San Diego, CA) and the plates were incubated at room temperature for 1.5 hr. Fluorescence intensity (405 nm excitation, 460 nm and 530 nm emissions) was measured using an Envision plate reader (PerkinElmer, Shelton, CT). For cytotoxicity, 3 ul/well of CellTiter-Glo reagent was added into the assay plates using an FRD. After 30 min incubation at room temperature, the luminescence intensity was measured using a ViewLux plate reader (PerkinElmer).
On the technique in general: Quantitative high-throughput screening tests each substance at several concentrations.
In the case of `COc1ccc(C(Cl)=C(c2ccc(OC)cc2)c2ccc(OC)cc2)cc1`, the Potency entry was “inactive”.

As to `CN(C)C(=S)SC(=S)N(C)C`, the Potency was 5.02 µM (active) and 977 nM (active) and 6.74 µM (active).

On to `CCOc1ccc(NC(C)=O)cc1`, for which the Potency result is “inactive”.

On to `O=c1[nH]cnc2c1ncn2[C@H]1CC[C@@H](CO)O1`, for which the Potency entry is “inactive”.

Take `C=CCc1ccc(O)c(OC)c1`: the Potency result was “inactive”.

For `OC[C@H]1O[C@H](O[C@]2(CCl)O[C@H](CCl)[C@@H](O)[C@@H]2O)[C@H](O)[C@@H](O)[C@H]1Cl`, the Potency result is “inactive”.

As to `Oc1ccccc1`, the Potency result was “inactive”.

As for `CNNCc1ccc(C(=O)NC(C)C)cc1`, the Potency entry was “inactive”.

In the case of `CS(=O)(=O)OCCCCOS(C)(=O)=O`, the Potency result is “inactive”.

`O=C1NS(=O)(=O)c2ccccc21`: the Potency entry was “inactive”.

For `CN1CCc2cccc3c2[C@H]1Cc1ccc(O)c(O)c1-3`, the Potency entry is “inactive”.

Turning to `Nc1ccc(S(N)(=O)=O)cc1`, the Potency result is “inactive”.

Regarding `CCCCCCCC(=O)OCC(COC(=O)CCCCCCC)OC(=O)CCCCCCC`, the Potency result was “inactive”.

With `C[C@](N)(Cc1ccc(O)c(O)c1)C(=O)O`, the Potency entry is “inactive”.

As for `O=C(O)CC(O)C(=O)O` (stereo not given), the Potency result was “inactive”.

Consider `CC(C)NCC(O)c1ccc(O)c(O)c1` (stereo not given), for which the Potency result is “inactive”.

For the compound `O=c1[nH]cc(F)c(=O)[nH]1`, the Potency entry was “inactive”.

As to `CC(=O)Nc1c(I)c(NC(C)=O)c(I)c(C(=O)O)c1I`, the Potency result was “inactive”.

On to `Cc1cn([C@H]2C=C[C@@H](CO)O2)c(=O)[nH]c1=O`, for which the Potency entry is “inactive”.

As to `CC(O)(P(=O)(O)O)P(=O)(O)O`, the Potency result is “inactive”.

Take `CC(C)C(=O)Nc1ccc([N+](=O)[O-])c(C(F)(F)F)c1`: the Potency result was “inactive”.

`CC12CCC(CC1)C(C)(C)O2`: the Potency entry is “inactive”.

Turning to `CCOC(N)=O`, the Potency entry was “inactive”.

For the compound `Cn1c(=O)c2c(ncn2C)n(C)c1=O`, the Potency entry was “inactive”.

`CC/C(=C(\c1ccccc1)c1ccc(OCCN(C)C)cc1)c1ccccc1`: the Potency is 26.8 µM (active) [middle of 5 runs].

Consider `Cc1c(C(=O)O)c(O)cc2c1C(=O)c1c(O)c([C@@H]3O[C@H](CO)[C@@H](O)[C@H](O)[C@H]3O)c(O)c(O)c1C2=O`, for which the Potency entry is “inactive”.

For `F[B-](F)(F)F`, the Potency result is “inactive”.

Regarding `CCc1nc(N)nc(N)c1-c1ccc(Cl)cc1`, the Potency entry was “inactive”.

Take `CN1[C@@H]2CC(OC(=O)[C@H](CO)c3ccccc3)C[C@H]1[C@@H]1O[C@@H]12` (stereo not given in full): the Potency result was “inactive”.

On to `CCCCOC(=O)c1ccc(O)cc1`, for which the Potency result was “inactive”.

Regarding `NC1CCCCC1`, the Potency entry was “inactive”.

With `O=C1OC2(c3ccccc31)c1cc(Br)c(O)c(Br)c1Oc1c2cc(Br)c(O)c1Br`, the Potency result is “inactive”.

Turning to `Cc1cc(C)nc(NS(=O)(=O)c2ccc(N)cc2)n1`, the Potency result is “inactive”.

Consider `Cc1cc(=O)oc2cc(O)ccc12`, for which the Potency result is “inactive”.

Turning to `CN(C)C(=O)Nc1ccc(Cl)c(Cl)c1`, the Potency result is “inactive”.

Consider `CCCc1cc(=O)[nH]c(=S)[nH]1`, for which the Potency entry was “inactive”.

In the case of `CCCCCCc1ccc(O)cc1O`, the Potency result is “inactive”.

As for `CC1(C)S[C@@H]2[C@H](NC(=O)[C@H](N)c3ccccc3)C(=O)N2[C@H]1C(=O)O`, the Potency result was “inactive”.

For the compound `O=C1NC(=O)C(c2ccccc2)(c2ccccc2)N1`, the Potency entry was “inactive”.

For `COc1ccc(CN(CCN(C)C)c2ccccn2)cc1`, the Potency result is “inactive”.
